Inconclusive results are not listed. The source made the active and inactive calls. Unless noted, calls come from the whole dose curve; as a rule, active = well fitted curve in the direction sought with a large enough effect; inconclusive = small, poorly fitted or top-dose-only effect, or another doubt; inactive = no such curve, though single readings can be large; an effect the other way counts as inactive or inconclusive.
Columns and labels:
[1] = target: Lysosomal acid glucosylceramidase (Homo sapiens) (UniProt P04062); experiment: Glucocerebrosidase-p2 (AID 348; in the data active = potency below about 10 µM; note: potency is the fitted concentration of half-maximal effect); details: purified GBA, blue fluorogenic substrate, 40 min
In short: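 Normal human glucocerebrosidase (0.2 nM) with blue fluorogenic substrate (80 uM final) in citrate/phosphate pH 5.9 with 10mM sodium taurocholate, 0.01% tween-20; 40 min RT, NaOH/glycine stop; fluorescence Ex 365/Em 440; AC50 from a titration from 0.6 nM upwards.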

[2] = AP1 Signaling Pathway (AID 357; active = well fitted curve in either direction with a large enough effect, not every such curve was filed as active;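 note: ME-180 reporter cells stimulated with EGF at its EC50 level; % is set by controls: 0 for no effect and ±100 for the full control effect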); details: ME-180 AP-1-bla reporter, EGF-induced, beta-lactamase ratio, 5 h; at 7.69 µM (top of the series) unless noted
In short: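 Modulation of EGF-driven AP-1 transcription was assessed with a beta-lactamase reporter in ME-180 cells. Compound and EC50 EGF were co-incubated 5 hours at 37 °C before 2.5-hour CCF4 loading at room temperature and dual-emission reading.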

[3] = NFAT Signaling Pathway (AID 444; active = well fitted curve in either direction with a large enough effect, not every such curve was filed as active;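 note: carbachol stimulus at about its EC50 of 1 µM final; % is set by controls: 0 for no effect and ±100 for the full control effect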); details: Jurkat NFAT-bla M1, carbachol, beta-lactamase ratio, 5 h; at 7.69 µM (top of the series) unless noted
In short: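 Read-out: CCF4 FRET ratio (460 nm/530 nm) after 1 h RT dye loading, used for %activity and AC50 from titration series. Cells: Jurkat NFAT-β-lactamase/M1 line, treated with compound plus 1 uM carbachol for 5 h, 37 °C.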

[4] = Stat Signaling Pathway (AID 446; active = well fitted curve in either direction with a large enough effect, not every such curve was filed as active;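 note: ME-180 cervical cancer cells given 40 pM IL-6 alongside compound; SIE-controlled beta-lactamase reporter measured as 460/530 nm FRET emission ratio; % is set by controls: 0 for no effect and ±100 for the full control effect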); details: ME-180 (cervical carcinoma) SIE beta-lactamase reporter, IL-6 stimulated, 5 h; at 7.69 µM (top of the series) unless noted
In short: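 Emission at 460 and 530 nm (excitation 405 nm) reports SIE-controlled beta-lactamase in ME-180 cells. Cells received compound with 40 pM IL-6 for 5 hrs at 37 C; data scaled between 300 pM IL-6 and 125 nM JAK-inhibitor controls.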

[5] = target: Glucocorticoid receptor (Homo sapiens) (UniProt P04150); experiment: GR-GFP Redistribution (AID 450;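 active = compounds whose dose series gives a full or clear partial fitted curve of increased nuclear translocation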; note: potency is the fitted concentration of half-maximal effect); details: U2OS GR-GFP nuclear translocation, laser cytometry, 2 h
[6] = target: Glucocorticoid receptor (Homo sapiens) (UniProt P04150); experiment: GR-EFC Redistribution (AID 451; calls by dose curve; note: potency is the fitted concentration of half-maximal effect); details: CHO-K1 GR-EFC translocation, beta-gal luminescence, 2 h
In short: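 Translocation of GR-ED fusion to nuclear EA restores b-gal, read by luminescence after 1 h room-temperature detection. Engineered CHO-K1 biosensor cells, 1,000/well, exposed 2 h at 37 C to titrations up to 46 uM final.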

[7] = target: 3',5'-cyclic-AMP phosphodiesterase 4B (Homo sapiens) (UniProt Q07343); experiment: qHTS Assay for Inhibitors of PDE-IV (AID 607; active = well fitted activation curve with a large enough effect in the main read-out, with a control signal flat, not every such curve was filed as active; note: % of control where 0% means no effect); details: HEK293 ACTOne CNG channel cells, membrane potential fluorescence; series mostly up to 22.9 µM
In short: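 The readout is membrane depolarisation from a cAMP-sensing CNG channel, detected with a potential dye at ex 535/em 590. Cells were HEK293-derived (endogenous PDE-IV) at 1000 cells/well, titrated up to 22.9 uM final.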

[8] = Confirmatory qHTS for small molecule stabilizers of the endoplasmic reticulum resident proteome: Secreted ER Calcium Modulated Protein (SERCaMP) assay (AID 1508628); details: SERCaMP secreted luciferase ER calcium/proteostasis reporter; series mostly up to 76.3 µM; note: nearly all actives have a fitted effect of over 40% in size; note: potency is the fitted concentration of half-maximal effect
In short: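 Reporter secretion upon ER calcium depletion (100 nM thapsigargin, 4 h, 37C) is measured as medium luminescence with coelenterazine, after 16 h compound pretreatment of SH-SY5Y-GLuc-SERCaMP cells; primary at three concentrations up to 38.3 uM, follow-up at 11 (up to 76.6 uM).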

[9] = target: Mitogen-activated protein kinase 10 (Mus musculus) (UniProt Q61831); experiment: JNK3 AlphaScreen Assay (AID 530; active = well fitted curve in either direction with a large enough effect, not every such curve was filed as active;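 note: kinase came from lysate of stimulated human HepG2 cells; signal reports phosphorylation of biotinylated GST-cJun 1-79 at Ser73 with 10 µM ATP; % is set by controls: 0 for no effect and ±100 for the full control effect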); details: JNK3 lysate, c-Jun phosphorylation; series mostly up to 57.1 µM
In short: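 qHTS titrations with 15 min compound pre-incubation before adding ATP (10 uM final). Read-out: AlphaScreen of Ser73-phosphorylated biotin-GST-cJun using HepG2 lysate JNK3 activated by IL-1β and TNFα.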

[10] = qHTS Assay for Lipid Storage Modulators (AID 1519; calls by dose curve); details: Drosophila S3 cells, BODIPY lipid droplet/cell ratio, laser cytometry, cells loaded with oleic acid; for activity change, negative = inhibition: at 57.5 µM (top of the series)
In short: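 Cells seeded at 5,000 per well were treated with compounds over a concentration series and loaded with oleic acid (400 uM, as added). Lipid droplet fluorescence (488 nm excitation, 500-530 nm channel) was read by laser-scanning cytometry and normalized to 20 uM Triacsin C.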

[11] = target: Dual specificity protein kinase CLK4 (Homo sapiens) (UniProt Q9HAZ1); experiment: qHTS Assay for Inhibitors of CDC-like Kinase 4 (Kinase-Glo Assay) (AID 1770); details: recombinant Clk4, Kinase-Glo ATP depletion luminescence; series mostly up to 66.7 µM; note: % is set by controls: 0 for no effect and ±100 for the full control effect; nearly all actives have a fitted effect of over 65% in size
In short: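 Clk4 25 nM, RS peptide 100 uM, ATP 1 uM, pH 7.5 Tris, 10 mM MgCl2, 2.5 mM DTT; 4.5 h RT; ATP depletion read by Kinase-Glo luminescence.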

[12] = target: Dual specificity protein kinase CLK4 (Homo sapiens) (UniProt Q9HAZ1); experiment: qHTS Assay for Inhibitors of CDC-like Kinase 4 (ADP-Glo Assay) (AID 1771); details: recombinant CLK4, ADP-Glo luminescence; series mostly up to 80 µM; note: % is set by controls: 0 for no effect and ±100 for the full control effect; nearly all actives have a fitted effect of over 70% in size
In short: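 Compounds are pin-transferred onto substrate mix (100 uM RS peptide, 1 uM ATP), then 25 nM Clk4 is added. After 1 hr at room temperature, ADP-Glo reagent runs 45 min, detection reagent 30 min, then luminescence is read.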

[13] = target: Dual specificity protein kinase CLK4 (Homo sapiens) (UniProt Q9HAZ1); experiment: qHTS Assay for Inhibitors of CDC-like Kinase 4 (ADP-FP Assay) (AID 1795); details: Transcreener ADP fluorescence polarization; series mostly up to 50 µM;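 note: recombinant human CLK4 phosphorylating RS repeat peptide at 1 µM ATP; % is set by controls: 0 for no effect and ±100 for the full control effect; nearly all actives have a fitted effect of over 60% in size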
In short: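 Kinase activity was followed as ADP output, converted from fluorescence polarization with a calibration curve. Reactions ran one hour at low ATP (1 uM) with RS peptide substrate.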

[14] = target: Ubiquitin carboxyl-terminal hydrolase 1 (Homo sapiens) (UniProt O94782); experiment: Inhibitors of USP1/UAF1: Pilot qHTS (AID 504865); details: purified USP1/UAF1, Ub-rhodamine cleavage fluorescence; series mostly up to 54.9 µM;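 note: rhodamine fluorescence freed from ubiquitin-rhodamine substrate followed over time; top concentration of the series differs between compounds; % is set by controls: 0 for no effect and ±100 for the full control effect; nearly all actives have a fitted effect of over 35% in size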
In short: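 Enzyme-free wells gave the negative control, while test wells held 1nM USP1/UAF1 preincubated with compound for 15 min at room temperature. Ub-Rho at 150nM final started the reaction, and fluorescence at 480/540 nm was recorded kinetically.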

[15] = Counterscreen qHTS for small molecule stabilizers of the endoplasmic reticulum resident proteome: GLuc-NoTag assay (AID 1508627); details: Gaussia luciferase NoTag secretion counterscreen, luminescence, thapsigargin 100 nM for final 4 h; series mostly up to 76.4 µM;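 note: 0% = thapsigargin alone and -100% = DMSO vehicle control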
In short: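 Counterscreen line: SH-SY5Y-GLuc-NoTag cells, treated with compound 19 hr before a 4 hr, 100 nM thapsigargin calcium depletion. Secreted Gaussia luciferase in the medium was measured by luminescence after coelenterazine was added (0.07x final), with cells unlysed.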

[16] = target: Cytochrome P450 3A4 (Homo sapiens) (UniProt P08684); experiment: qHTS Assay for Inhibitors and Substrates of Cytochrome P450 3A4 (AID 884); details: recombinant CYP3A4, Luciferin-PPXE luminescence; series mostly up to 57.1 µM; note: potency is the fitted concentration of half-maximal effect; nearly all actives have a fitted effect of over 50% in size
In short: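 Luminescent readout of luciferin produced by CYP3A4 (20 nM) dealkylation of Luciferin-PPXE, 25 uM (its KM). NADPH-driven reaction ran 60 min at RT after 10 min compound preincubation; data scaled to 57 uM ketoconazole as 100% inhibition.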

[17] = target: Cytochrome P450 3A4 (Homo sapiens) (UniProt P08684); experiment: qHTS Assay for Activators of Cytochrome P450 3A4 (AID 885); details: recombinant CYP3A4, Luciferin-PPXE luminescence, 60 min; series mostly up to 57.1 µM; note: nearly all actives have a fitted effect of over 65% in size
In short: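 Activators are scored by enhanced luminescence from CYP3A4 conversion of luciferin-PPXE (25uM, equal to KM) to luciferin, after 60 min at RT with an NADPH-regenerating system.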

[18] = target: Cytochrome P450 1A2 (Homo sapiens) (UniProt P05177); experiment: p450-cyp1a2 (AID 410; calls by dose curve; note: potency is the fitted concentration of half-maximal effect;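 for activity change, negative = inhibition: -100% = full effect of reference inhibitor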); details: recombinant CYP1A2, luciferin-ME demethylation, luminescence; series mostly up to 57 µM
In short: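 O-Demethylation of luciferin 6' methyl ether by human CYP1A2 is monitored as luciferase luminescence. Substrate sits at Km (100uM); enzyme is 20nM. Values are scaled to 57 uM furafylline as maximal inhibition.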

[19] = measured here: cell count channel max response
[20] = measured here: lipid channel max response

3',5'-cyclic-AMP phosphodiesterase 4B (Homo sapiens), sequence (Q07343 whole entry, looked up): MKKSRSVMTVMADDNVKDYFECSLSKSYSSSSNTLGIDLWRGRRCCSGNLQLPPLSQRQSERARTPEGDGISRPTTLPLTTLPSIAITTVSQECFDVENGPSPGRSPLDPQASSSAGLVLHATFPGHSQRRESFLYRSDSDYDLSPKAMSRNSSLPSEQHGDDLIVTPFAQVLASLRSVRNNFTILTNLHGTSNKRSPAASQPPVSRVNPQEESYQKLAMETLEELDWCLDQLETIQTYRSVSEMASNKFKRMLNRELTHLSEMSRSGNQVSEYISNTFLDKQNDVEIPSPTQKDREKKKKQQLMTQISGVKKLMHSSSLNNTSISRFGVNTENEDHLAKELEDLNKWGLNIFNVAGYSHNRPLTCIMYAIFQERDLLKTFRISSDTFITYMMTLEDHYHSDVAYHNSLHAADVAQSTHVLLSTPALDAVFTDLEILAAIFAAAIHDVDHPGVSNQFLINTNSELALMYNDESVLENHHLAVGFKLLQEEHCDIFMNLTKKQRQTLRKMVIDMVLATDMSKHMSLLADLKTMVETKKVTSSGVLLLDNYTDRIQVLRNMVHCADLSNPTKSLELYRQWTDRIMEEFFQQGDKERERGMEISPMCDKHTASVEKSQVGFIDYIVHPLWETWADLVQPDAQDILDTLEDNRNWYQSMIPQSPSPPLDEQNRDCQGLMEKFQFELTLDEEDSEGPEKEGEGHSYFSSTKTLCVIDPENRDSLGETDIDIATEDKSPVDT
Cytochrome P450 1A2 (Homo sapiens), sequence (P05177 whole entry, looked up): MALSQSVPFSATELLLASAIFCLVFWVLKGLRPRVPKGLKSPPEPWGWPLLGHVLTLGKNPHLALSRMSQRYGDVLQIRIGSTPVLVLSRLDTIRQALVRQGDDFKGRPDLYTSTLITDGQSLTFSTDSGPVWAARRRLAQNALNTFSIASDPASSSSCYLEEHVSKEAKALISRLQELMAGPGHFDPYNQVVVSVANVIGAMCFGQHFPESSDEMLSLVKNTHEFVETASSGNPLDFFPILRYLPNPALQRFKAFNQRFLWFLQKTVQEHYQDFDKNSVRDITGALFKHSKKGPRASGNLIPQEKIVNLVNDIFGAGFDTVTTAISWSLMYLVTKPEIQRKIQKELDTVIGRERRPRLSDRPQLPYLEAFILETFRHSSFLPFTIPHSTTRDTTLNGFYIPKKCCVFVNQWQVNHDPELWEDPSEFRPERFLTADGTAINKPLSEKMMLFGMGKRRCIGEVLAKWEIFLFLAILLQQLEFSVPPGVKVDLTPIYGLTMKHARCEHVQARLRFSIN
Lysosomal acid glucosylceramidase (Homo sapiens), sequence (P04062 whole entry, looked up): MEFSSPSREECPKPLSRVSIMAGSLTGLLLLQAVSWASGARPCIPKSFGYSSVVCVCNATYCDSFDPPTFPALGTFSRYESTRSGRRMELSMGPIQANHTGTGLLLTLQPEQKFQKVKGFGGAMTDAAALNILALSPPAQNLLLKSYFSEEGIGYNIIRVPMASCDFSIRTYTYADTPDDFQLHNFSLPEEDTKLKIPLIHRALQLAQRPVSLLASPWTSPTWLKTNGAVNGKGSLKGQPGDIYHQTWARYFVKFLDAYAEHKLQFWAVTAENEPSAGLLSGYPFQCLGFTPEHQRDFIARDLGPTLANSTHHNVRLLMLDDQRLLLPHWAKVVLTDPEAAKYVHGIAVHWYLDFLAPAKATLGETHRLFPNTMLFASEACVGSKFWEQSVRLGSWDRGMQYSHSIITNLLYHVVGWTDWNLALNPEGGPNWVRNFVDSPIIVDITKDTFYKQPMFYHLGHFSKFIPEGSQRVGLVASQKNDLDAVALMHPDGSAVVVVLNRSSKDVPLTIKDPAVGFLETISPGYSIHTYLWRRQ
Dual specificity protein kinase CLK4 (Homo sapiens), sequence (Q9HAZ1 whole entry, looked up): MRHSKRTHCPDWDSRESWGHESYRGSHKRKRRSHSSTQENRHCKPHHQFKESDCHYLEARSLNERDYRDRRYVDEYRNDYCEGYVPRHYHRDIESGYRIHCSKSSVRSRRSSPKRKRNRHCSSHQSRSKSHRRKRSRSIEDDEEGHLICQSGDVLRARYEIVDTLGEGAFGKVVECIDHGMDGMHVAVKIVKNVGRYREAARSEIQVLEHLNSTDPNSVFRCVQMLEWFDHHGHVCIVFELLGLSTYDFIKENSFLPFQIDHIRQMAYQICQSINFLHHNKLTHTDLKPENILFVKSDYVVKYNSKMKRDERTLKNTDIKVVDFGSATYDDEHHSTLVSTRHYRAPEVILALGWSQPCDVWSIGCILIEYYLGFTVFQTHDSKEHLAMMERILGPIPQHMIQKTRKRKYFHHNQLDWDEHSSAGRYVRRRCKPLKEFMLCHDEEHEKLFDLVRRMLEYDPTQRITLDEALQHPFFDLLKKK
Glucocorticoid receptor (Homo sapiens), sequence (P04150 whole entry, looked up, the tested form may be a part): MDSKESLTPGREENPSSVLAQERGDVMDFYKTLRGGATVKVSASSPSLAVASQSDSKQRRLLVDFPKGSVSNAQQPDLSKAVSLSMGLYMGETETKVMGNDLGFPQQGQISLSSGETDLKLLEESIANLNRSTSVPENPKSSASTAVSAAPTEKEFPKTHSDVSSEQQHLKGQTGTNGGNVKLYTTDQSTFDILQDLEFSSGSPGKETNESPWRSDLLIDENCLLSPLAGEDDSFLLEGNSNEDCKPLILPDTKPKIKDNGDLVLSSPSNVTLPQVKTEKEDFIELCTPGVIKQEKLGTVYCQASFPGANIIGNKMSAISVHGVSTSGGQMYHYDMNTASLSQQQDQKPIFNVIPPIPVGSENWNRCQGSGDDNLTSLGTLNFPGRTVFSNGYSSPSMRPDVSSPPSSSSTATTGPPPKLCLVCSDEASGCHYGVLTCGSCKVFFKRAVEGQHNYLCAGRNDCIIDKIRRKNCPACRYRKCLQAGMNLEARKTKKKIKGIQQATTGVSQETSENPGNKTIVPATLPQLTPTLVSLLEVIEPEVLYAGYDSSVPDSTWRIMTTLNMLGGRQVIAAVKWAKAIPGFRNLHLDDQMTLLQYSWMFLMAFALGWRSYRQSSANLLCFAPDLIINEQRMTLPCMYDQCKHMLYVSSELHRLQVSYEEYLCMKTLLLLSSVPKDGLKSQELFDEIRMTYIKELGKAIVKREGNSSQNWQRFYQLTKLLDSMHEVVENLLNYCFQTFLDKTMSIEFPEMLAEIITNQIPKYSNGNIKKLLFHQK
Cytochrome P450 3A4 (Homo sapiens), sequence (P08684 whole entry, looked up): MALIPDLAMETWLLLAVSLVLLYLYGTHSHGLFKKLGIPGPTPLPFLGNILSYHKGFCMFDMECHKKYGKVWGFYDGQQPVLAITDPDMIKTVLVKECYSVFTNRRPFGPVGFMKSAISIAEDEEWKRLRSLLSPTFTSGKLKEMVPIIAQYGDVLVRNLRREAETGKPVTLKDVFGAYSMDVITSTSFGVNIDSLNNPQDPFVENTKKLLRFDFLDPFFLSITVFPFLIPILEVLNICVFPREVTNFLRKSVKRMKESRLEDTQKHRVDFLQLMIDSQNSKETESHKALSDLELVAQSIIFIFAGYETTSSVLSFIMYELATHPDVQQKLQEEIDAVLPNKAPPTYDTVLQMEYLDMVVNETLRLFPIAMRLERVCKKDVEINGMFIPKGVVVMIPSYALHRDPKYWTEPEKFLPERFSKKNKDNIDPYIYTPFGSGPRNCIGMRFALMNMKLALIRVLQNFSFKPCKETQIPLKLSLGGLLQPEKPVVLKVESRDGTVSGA
Ubiquitin carboxyl-terminal hydrolase 1 (Homo sapiens), sequence (O94782 whole entry, looked up): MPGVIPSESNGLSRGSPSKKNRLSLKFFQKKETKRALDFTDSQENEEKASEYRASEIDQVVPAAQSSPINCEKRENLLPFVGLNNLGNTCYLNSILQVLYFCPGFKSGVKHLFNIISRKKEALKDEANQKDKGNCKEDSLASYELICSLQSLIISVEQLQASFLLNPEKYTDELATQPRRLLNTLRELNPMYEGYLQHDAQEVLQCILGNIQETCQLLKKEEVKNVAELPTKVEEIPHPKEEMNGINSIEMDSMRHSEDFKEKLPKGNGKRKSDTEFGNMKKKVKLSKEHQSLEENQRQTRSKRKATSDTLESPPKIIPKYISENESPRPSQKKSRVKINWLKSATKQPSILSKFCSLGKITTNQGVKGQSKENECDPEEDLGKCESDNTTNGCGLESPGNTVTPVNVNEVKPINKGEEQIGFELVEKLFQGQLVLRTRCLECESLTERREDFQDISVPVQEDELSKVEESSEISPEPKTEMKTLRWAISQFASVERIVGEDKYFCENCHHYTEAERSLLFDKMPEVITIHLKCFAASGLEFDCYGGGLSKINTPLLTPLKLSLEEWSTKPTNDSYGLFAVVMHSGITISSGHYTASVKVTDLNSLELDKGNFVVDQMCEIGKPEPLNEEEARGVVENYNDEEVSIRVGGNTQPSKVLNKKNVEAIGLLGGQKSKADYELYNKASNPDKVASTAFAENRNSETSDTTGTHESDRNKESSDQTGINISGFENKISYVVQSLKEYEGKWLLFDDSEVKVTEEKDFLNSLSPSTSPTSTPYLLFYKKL

COc1ccc(Oc2ncc3nc(-c4cc(F)cc(F)c4)c(=O)n(CCC#N)c3n2)cc1
active: Potency [8] 31.6 µM
inactive: Potency [1] > 11.4 µM | activity change, negative = inhibition [2] -6.65% | activity change, negative = inhibition [3] -14.9% | activity, negative = inhibition [4] -11.4% | Potency [5] > 9.22 µM | Potency [6] > 46 µM | Potency [7]

COCCn1c(=O)c(-c2ccc(Cl)cc2)nc2cnc(OCc3ccccc3)nc21
inactive: Potency [1] > 11.4 µM | activity change, negative = inhibition [2] -14.1% | activity change, negative = inhibition [3] 1.06% | activity, negative = inhibition [4] -2.08% | Potency [5] > 9.22 µM | Potency [6] > 46 µM | outcome [9] | activity change, negative = inhibition [10] -8.74% | Potency [11] | Potency [12] | Potency [13] | Potency [14] | Potency [15]
-15.5%: max response [10, 20]
-2.09%: max response [10, 19]

O=C(CCCN1C(=O)c2cccc3cccc(c23)C1=O)N1CCN(Cc2ccc3c(c2)OCO3)CC1
active: Potency [8] 27.3 µM

CC(C)(c1cc(Br)c(O)c(Br)c1)c1cc(Br)c(O)c(Br)c1
inactive: outcome [9] | Potency [17] | Potency [15] | Potency [8]
active: Potency [16] 15.8 µM

CCNc1ncc2nc(CCc3ccccc3)c(=O)n(CCOC)c2n1
inactive: activity change, negative = inhibition [2] 0.721% | activity change, negative = inhibition [3] 2.18% | activity, negative = inhibition [4] -8.07% | Potency [5] > 9.22 µM | Potency [6] > 46 µM | Potency [17] | Potency [15]
active: Potency [18] 2 µM | Potency [8] 35.5 µM

O=C(c1cc(C(F)(F)F)cc(C(F)(F)F)c1)N1CCC2(CC1)CN(c1ccccn1)C2
inactive: activity change, negative = inhibition [2] -8.97% | Potency [18] | activity, negative = inhibition [4] -17.5% | Potency [6] > 46 µM | outcome [9] | Potency [7] | Potency [8]
active: Potency [1] 0.37 µM

COc1ccc(-n2c(=O)c(C)nc3cnc(N4CCNCC4)nc32)cc1
inactive: Potency [1] > 11.4 µM | activity change, negative = inhibition [2] -6.88% | activity change, negative = inhibition [3] -7.6% | activity, negative = inhibition [4] 7.09% | Potency [5] > 9.22 µM | Potency [6] > 46 µM | outcome [9] | Potency [17] | Potency [15]
active: Potency [18] 15.8 µM

COc1cc(CN2CCN(C(=O)c3ccc(-c4ccccc4)cc3)CC2)cc(OC)c1OC
inactive: Potency [8]

O=S(=O)(c1ccccc1)N1CCC[C@@]2(CCN(c3ccncc3)C2)C1
4.65%: max response [10, 19]
inactive: Potency [1] > 11.4 µM | activity change, negative = inhibition [2] -6.47% | Potency [18] | activity, negative = inhibition [4] 0.894% | Potency [6] > 46 µM | outcome [9] | Potency [7] | Potency [17] | activity change, negative = inhibition [10] 0.287% | Potency [15]
active: Potency [16] 3.98 µM
6.49%: max response [10, 20]

Source: PubChem BioAssay (NCATS)
